Active and inactive are the calls of the source. How the source made its calls: active means hit-call score of the fitted dose curve at least 0.9, where 1 is the maximum; inactive means score below 0.9.
What follows are molecules tested against human Serotonin Transporter (SET), SLC6A4 (gene 6532) (UniProt P31645) (assay: ERF_FR_TR_hSLC6A4: Eurofins (ERF) Radioligand Binding LeadHunter Assay for human Serotonin Transporter (SET) human Agonism).
Method: ERF_FR_TR_hSLC6A4 is a biochemical, single-readout assay that uses extracted gene-proteins in a cell-free assay. Measurements were taken 1 hour after chemical dosing in a 96-well plate. See SET Human Serotonin Transporter Binding (Antagonist Radioligand) Assay, Cerep.ERF_FR_TR_hSLC6A4 is an assay component calculated from the ERF_FR_TR_hSLC6A4 assay. It is designed to measure radioligand binding using a type of binding reporter as detected by scintillation counting with radiometry technology.Data from the assay component ERF_FR_TR_hSLC6A4 was analyzed at the assay endpoint, ERF_FR_TR_hSLC6A4, in the positive analysis fitting direction relative to DMSO as the negative control and baseline of activity. Using a type of binding reporter, loss-of-signal activity can be used to understand changes in enzymatic activity as they relate to gene SLC6A4. To generalize the intended target to other relatable targets, this assay endpoint is annotated to the transporter intended target family, where the subfamily is SLC6 / Monoamine.
Human recombinant serotonin transporter expressed in human HEK-293 cells are used in modified Tris-HCl buffer pH 7.4. A 2 ug aliquot is incubated with 0.4 nM [3H]Paroxetine for 60 minutes at 25C. Non-specific binding is estimated in the presence of 10 uM imipramine. Transporters are filtered and washed. The filters are then counted to determine [3H]Paroxetine specifically bound. Compounds are screened at 10 uM. Membrane protein may change from lot to lot; the concentration used will be adjusted if necessary.

Sequence of human Serotonin Transporter (SET), SLC6A4 (gene 6532) (P31645 whole entry, looked up): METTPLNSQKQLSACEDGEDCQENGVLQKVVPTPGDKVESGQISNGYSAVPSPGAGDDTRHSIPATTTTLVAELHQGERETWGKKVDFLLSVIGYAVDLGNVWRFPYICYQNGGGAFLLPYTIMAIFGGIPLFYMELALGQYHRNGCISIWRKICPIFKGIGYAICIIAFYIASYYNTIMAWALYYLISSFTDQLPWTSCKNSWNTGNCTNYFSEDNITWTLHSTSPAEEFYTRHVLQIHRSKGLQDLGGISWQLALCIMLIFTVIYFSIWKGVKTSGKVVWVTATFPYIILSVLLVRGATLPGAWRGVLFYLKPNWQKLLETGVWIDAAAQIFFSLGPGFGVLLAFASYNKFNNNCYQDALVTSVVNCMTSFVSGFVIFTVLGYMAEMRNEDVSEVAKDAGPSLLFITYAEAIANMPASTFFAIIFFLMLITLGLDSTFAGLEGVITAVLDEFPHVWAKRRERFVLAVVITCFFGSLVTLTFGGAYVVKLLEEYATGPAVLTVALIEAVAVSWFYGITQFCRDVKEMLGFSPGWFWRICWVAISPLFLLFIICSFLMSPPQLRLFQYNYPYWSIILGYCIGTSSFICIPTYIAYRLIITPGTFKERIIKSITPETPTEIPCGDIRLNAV

SMILES | outcome | AC50
CCCCC[C@H](O)CC(=O)CCc1ccc(O)c(OC)c1 | inactive | 
O=C(/C=C/c1ccc(O)cc1)CC(=O)/C=C/c1ccc(O)cc1 |  | 3.2 µM (active)
COc1cc(/C=C/C(=O)CC(=O)/C=C/c2ccc(O)c(OC)c2)ccc1O |  | 2.12 µM (active)

Source: PubChem BioAssay AID2284203 (EPA ToxCast)
